Bioassay records as filed in PubChem BioAssay.
Sm TGR block – S. mansoni TGR enzyme inhibition; 360,000 compounds, 3% hits; AID 485364; Potency, µM (doses to about 114 µM), without a hit: at the highest dose activity change, negative = inhibition, actives largely listed as inhibitors; purified TGR, DTNB reduction, TNB absorbance 405 nm; Q962Y6; active = well fitted inhibition curve with a large enough effect; inconclusive = small, poorly fitted or top-dose-only effect; inactive = no such curve, though single readings can be large or run the other way; note: nearly all actives have a fitted effect of over 60% in size
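Kinetic colorimetric format: TGR-catalysed, NADPH-driven DTNB reduction monitored via TNB absorbance. Enzyme dispensed at 20 nM; compound exposure 15 min at room temperature before reaction start.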
LASV entry inh – inhibitors of Lassa virus binding or cell entry; Potency, µM (series often up to 37.9 µM), for inactives: at the highest dose activity change, negative = inhibition, usual class: inhibitors; 300,000 compounds, 1.2% hits; Lassa virus pseudotype entry inhibition, cell reporter; calls by dose curve; tested in HEK293 cells; note: nearly all actives have a fitted effect of over 50% in size
Vaccinia Venus – vaccinia inhibition (Venus reporter); 330,000 compounds, 0.46% hits; Potency, µM (doses to about 36.5 µM), without a hit: at the top dose activity change, negative = inhibition, most hits filed as inhibitors; AID 720580; Vaccinia virus Venus reporter expression, fluorescence; calls by dose curve; tested in A549 cells; note: nearly all actives have a fitted effect of over 30% in size
Vaccinia mCherry – inhibitors of vaccinia virus infection (mCherry reporter signal); Vaccinia virus mCherry reporter infection, fluorescence; Potency, µM (titrated, usually from 36.5 µM), without a hit: at the highest dose activity change, negative = inhibition, actives largely listed as inhibitors; 310,000 compounds, 0.63% hits; calls by dose curve; tested in A549 cells; note: nearly all actives have a fitted effect of over 35% in size
FMDV antiviral – antivirals against foot and mouth disease virus. Potency, µM (series often up to 57.9 µM), without a hit: at the highest dose activity change, negative = inhibition, hits mostly inhibitors. AID 1159524. 410,000 compounds, 1.2% hits. FMDV antiviral cell-based qHTS; calls by dose curve; tested in HEK293T cells; note: read-out not given here; nearly all actives have a fitted effect of over 45% in size
MARV entry inh – blocks Marburg virus binding to or entry into cells; 300,000 compounds, 1.8% hits; Potency, µM (series often up to 37.8 µM), for the others: top-dose activity change, negative = inhibition, usual class: inhibitors; Marburg virus pseudotyped entry inhibition, cell reporter; calls by dose curve; tested in HEK293 cells
* = called active by the depositor; i = inactive; ? = inconclusive; . = no result given; [ ] = dose if it differs, or a comment. Only some compounds are listed: those with a hit (about 5.4% of all), similar ones and a draw of the others. % is set by controls: 0 for no effect and ±100 for the full control effect; potency is the fitted concentration of half-maximal effect.

SMILES	Sm TGR block	LASV entry inh	Vaccinia Venus	Vaccinia mCherry	FMDV antiviral	MARV entry inh
Cc1ccc(S(=O)(=O)c2cn(CC(=O)Nc3ccc4c(c3)OCO4)c3ccc(F)cc3c2=O)cc1	3.3%	-7.3%[46.1 µM]	-11.6%	-9.5%	5.6%	0.0%[46.1 µM]
CC(=O)c1ccc(NC(=O)CN2CCC(NC(=O)c3ccccc3C)CC2)cc1	.	.	-1.9%	-10.3%	12.7%	.
CCc1ccc(-c2nc(CSCC(=O)N3CCN(c4ccccn4)CC3)c(C)o2)cc1	-1.7%	?	.	.	20µM*	-82.4%
CC1(C)CC(NC(=O)N2c3ccccc3Sc3ccccc32)CC(C)(C)N1	-3.3%	-4.2%	-11.9%	-22.5%	-2.6%	3.16µM*
CN(C(=O)CN1CCN(c2cc(-c3ccc(-c4ccccc4)cc3)ncn2)CC1)c1ccccc1	.	.	?	?	22.4µM*	.
COC(=O)c1ccc(Cn2nnc3sc4c(c3c2=O)CCC(C)C4)cc1 (stereo unspecified)	11.7%	4.0%[46.1 µM]	-5.9%	-8.2%	4.5%	?
Cn1ncc2c(N3CCN(c4cccc(Cl)c4)CC3)ncnc21	1.7%	?	-27.2%	?	15.8µM*	.
CCCn1c(SCC(=O)N2c3ccccc3Sc3ccccc32)nc2c1c(=O)n(C)c(=O)n2C	4.4%	3.0%	.	.	5.9%	0.6%
Cc1cccc(-n2ncc3c(N4CCOCC4)ncnc32)c1	-19.9%	1.64µM*	-22.7%	-3.4%	-77.5%	3.66µM*
O=C(CCl)c1cc2c3c(c1)CC(=O)N3CCC2	1.58µM*	1.7%[46.1 µM]	-6.6%	?	22.4µM*	?
COc1cc(NC(=O)c2ccnc(N)c2)cc(C(=O)Nc2cccc(C(F)(F)F)c2)c1	-9.3%	.	-16.3%	i	-7.4%	.
CCOc1cc(/C=N/Nc2nnc(C)n2N)ccc1OC(C)=O	-5.0%	?	?	28.2µM*	14.2%	?
O=C(O)CCSc1nc2ccccc2s1	-2.5%	-14.1%[14.3 µM]	-4.4%	-14.6%	39.8µM*	-21.6%
COC(=O)c1ccccc1NC(=O)c1ncoc1-c1ccco1	-4.4%	2.5%[46.1 µM]	?	-25.9%	0.0%	.
CCn1c(C)nc2cc(C(=O)N/N=C/c3cccc(O)c3O)ccc21	-34.0%	?	?	12.6µM*	7.6%	?
O=C(/C=C/c1ccc(-c2cccc([N+](=O)[O-])c2)o1)N1CCOCC1	39.8µM*	0.8%	-0.4%	-10.0%	62.8%	?
C=CCCCCCCCC(=O)OC	50.1µM*	.	-13.0%	-11.4%	-13.5%	.
O=C(Cc1ccccc1)N/N=C/c1ccc[nH]1	-1.9%	.	.	.	-16.3%	.
CCN(CC)C(=O)CS(=O)(=O)CC(=O)Nc1cc(OCCOC)c(Cl)cc1Cl	35.5µM*	-6.8%[46.1 µM]	-5.9%	-13.4%	-5.8%	17.8%[46.1 µM]
CC(C)c1nc(C(=O)N2CCOc3ccc(CN4CCN(c5ccccn5)CC4)cc3C2)cs1	.	.	-26.3%	-3.2%	?	.
Cc1ccc(OCC(=O)NCC(c2ccc(Cl)cc2)N2CCCCC2)cc1 (stereo unspecified)	-3.2%	21.4%[46.1 µM]	-6.7%	-8.6%	-20.1%	?
COc1ccc2c(c1)sc1nc(-c3ccccc3)cn12	-17.2%	0.501µM*	-26.6%	-19.4%	7.94µM*	0.708µM*
CCCCC(=O)Nc1ccc2c(c1)nc1n2CCN(CCOC)C1	-11.3%	.	.	.	-6.2%	.
CC(=O)c1cccc(OCc2cc(C(=O)N3C[C@@H](C)O[C@@H](C)C3)no2)c1	3.16µM*	?	-12.1%	-0.6%	37.0%	?
CC(C)c1ccc(/C=C2\SC(=S)N(CCC(=O)N3CCCCC3CCO)C2=O)cc1 (stereo unspecified)	-10.0%	.	.	.	11.2µM*	.
SMILES	Sm TGR block	LASV entry inh	Vaccinia Venus	Vaccinia mCherry	FMDV antiviral	MARV entry inh
CCCCCC(=O)N1CCN(S(=O)(=O)c2ccc3c(c2)OCCO3)CC1	5.8%	-17.0%	-16.3%	-1.5%	-10.1%	?
COC(=O)c1c(C)oc(C)c1S(=O)(=O)NCC1CC1	4.5%	10.8%	-7.2%	-13.2%	128.3%	-2.2%
COc1ccccc1CNCC(=O)Nc1cc(S(=O)(=O)N2CCOCC2)ccc1Cl	-5.1%	?	-22.1%	-9.4%	25.1µM*	?
COc1ccc2sc(-c3ccccc3OC)c(-c3ccc(SC)cc3)c2c1	.	.	5.3%	0.5%	-0.7%	.
CCCN1C(=O)S/C(=C\c2ccc(N3CCOCC3)o2)C1=O	8.91µM*	3.9%	37.9%	?	3.6%	-27.3%[46.1 µM]
O=C(c1ccco1)c1nnn(Cc2ccccc2)c1-c1ccccc1	31.6µM*	?	-5.5%	?	-12.8%	-21.8%
CN1C(=O)c2ccc(NC(=O)c3ccc(N4CCCCC4)c([N+](=O)[O-])c3)cc2C1=O	-0.8%	-8.3%	-6.1%	i	17.8µM*	11.4%
COc1ccc(C(C)=O)cc1COC(=O)CNC(=O)c1ccc(F)cc1	?	20.1%	-3.0%	i	10.1%	?
CCn1c(CN2CCCCC2)nc2cc(NC(=O)COc3ccc(C(C)(C)C)cc3)ccc21	-6.0%	-2.8%[46.1 µM]	-14.6%	-25.6%	?	?
COc1ccc(NC(=O)CSc2nc(SC)ns2)cc1	-2.1%	-3.8%[46.1 µM]	?	11.2µM*	28.9%	?
COc1ccccc1-c1coc2cc(O)ccc2c1=O	.	.	-16.3%	-15.5%	10.5%	.
Cc1ccc2ccc(C(Nc3cccc(C(F)(F)F)c3)c3cccnc3)c(O)c2n1 (stereo unspecified)	2.24µM*	.	-25.2%	-11.3%	-14.9%	.
CN(C)c1nnnn1Cc1ccccc1	-6.1%	-1.8%	4.1%	i	-1.0%	-4.7%[46.1 µM]
O=C(NN1C(=O)c2ccccc2NC1c1ccc([N+](=O)[O-])o1)c1ccc(Br)cc1 (stereo unspecified)	?	.	.	.	-18.5%	.
Cc1ccc(CS/C(Nc2ccccc2C)=C(\C#N)C(=O)NCc2ccco2)c(C)c1	-6.1%	3.66µM*	.	.	-27.2%	?
CCN(C(=O)c1cn(CC(C)C)c(=O)c2cc(OC)c(OC)cc12)c1cc(OC)ccc1OC	-4.0%	-11.4%[46.1 µM]	-6.4%	-13.4%	-6.8%	-7.1%[46.1 µM]
CSc1nsc(SCC(=O)Nc2ccccc2C(=O)O)n1	-11.7%	1.2%	4.0%	i	39.2%	18.3µM*
COc1ccc(CCn2c(=O)c3cccnc3n(CC(=O)Nc3ccc(C)cc3C)c2=O)cc1OC	9.0%	.	1.6%	-9.7%	0.0%	13.8%[46.1 µM]
NCCC(=O)N1c2ccccc2Sc2ccc(Cl)cc21	?	.	.	.	-25.8%	.
CCCCC(c1nnnn1CS(=O)(=O)c1ccc(C)cc1)N1CCN(C)CC1 (stereo unspecified)	10µM*	?	-5.6%	-6.2%	4.2%	?
